Data: publication PMC4242493, “Sequence specificity incompletely defines the genome-wide occupancy of Myc”
Whole data set: some 33,000 sequences, median “normalized occupancy” near 0.075, cut for the highest 2% near 0.095. Many of the other results were omitted from the sample, so the highest values are more common in it than they were.

Target: MaxL homodimer (Homo sapiens, UniProt P61244 1-160)
Assay: universal protein-binding microarray (PBM); PBS-based mixture, 10 nM His-tagged protein dimer, 2% milk, 200 ng/uL BSA, 50 ng/uL salmon testes DNA, 0.02% TX-100; detection with Alexa 488 anti-His antibody;; high values mean tight binding
Conditions: protein: recombinant; tags: C-terminal His-tag (pET21a); chain copies: 2; dsDNA, one strand shown
How it was run: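 Agilent 4 x 44 K arrays carrying the 'all 10-mer' universal design were incubated with His-tagged protein dimer at 10 nM. Protein that bound was tagged using fluorophore-conjugated anti-His antibody at 10 ng/μL, and a GenePix 4400A scanned the arrays to give an intensity for every 8-mer. Each binding occupancy value expresses an intensity relative to the top-ranked intensity.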

MaxL homodimer, sequence (P61244 whole entry): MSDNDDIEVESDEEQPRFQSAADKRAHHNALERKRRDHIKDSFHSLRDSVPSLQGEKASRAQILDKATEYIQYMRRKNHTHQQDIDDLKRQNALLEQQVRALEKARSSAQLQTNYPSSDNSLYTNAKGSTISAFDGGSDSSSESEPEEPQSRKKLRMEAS

Sequence	binding signal [normalized occupancy]
CACGCTGA	0.115
AATCGTAC	0.0751
GCGCGTGA	0.106
CAGGTGCG	0.0849
ACATGTGA	0.166
TCCCTCCA	0.075
ACATCAGT	0.0736
ATGTGATC	0.0964
CACACGTC	0.0858
CGCATCAG	0.0761
AACTCATC	0.0815
ATGCACGC	0.111
ACCACGCA	0.0954
GGTAACTA	0.077
GCATTAGC	0.0727
AGAACAAT	0.0787
AAACGTGT	0.1
CACACCCA	0.0877
ACGAGGCT	0.0805
AAGTGCAG	0.0763
GGACCGAC	0.0727
CGTGGTCC	0.0896
CACGTGCC	0.521
AGATGTGA	0.085
AAATGTAT	0.0812

Sequence	binding signal [normalized occupancy]
CCCATGCC	0.0969
GCCCACGC	0.0978
AGCATCCG	0.0757
CACCATGA	0.0873
ACATGTTC	0.0965
CCGTCCTC	0.0798
CACATGTC	0.159
CACAGGTG	0.0857
TGACTCAA	0.0763
CGCACAAA	0.0718
ACCTTCAA	0.0719
GGGCATGA	0.087
CACCTGGA	0.0905
AACGTTCA	0.0836
ATGAGAGC	0.078
GGTCTTGA	0.0779
AGTAGTAG	0.0786
ACGTGACG	0.0972
CCATGTAG	0.0836
GATATGCA	0.0792
CGTACACA	0.0813
AATGCACA	0.0785
ATAACATC	0.0807
AAGCGTGC	0.104
ATCCATGC	0.0942

Sequence	binding signal [normalized occupancy]
AGACATGG	0.0832
ACACCTGA	0.0871
CACATGAC	0.129
CTTGGTCC	0.0723
ACACCTGG	0.0881
AAGCACGG	0.0779
CCGTGTCG	0.075
AGCATTCA	0.0761
ACTTAAAT	0.0746
CAATTATG	0.0802
GATGCAAA	0.0761
ATAGACCC	0.0762
CTAGCTAC	0.0765
ACCGCGTG	0.182
AGATAGGC	0.078
ACGCACGA	0.091
ATTCACCG	0.0732
ACCCCCCC	0.0963
AAGCTACG	0.0726
CATGCATA	0.0989
AAGCGTGT	0.0967
GACGAGAC	0.0761
ATGCCCAG	0.0765
AATGAGTA	0.077
CTCATGAA	0.0856

Sequence	binding signal [normalized occupancy]
AAAGCACG	0.0922
AAAGTGAA	0.0782
ACGCACAA	0.0775
GACGCATA	0.0777
AAGCCATC	0.0756
AACGCCTG	0.0733
AAGAACAT	0.08
TAGTGGCA	0.0787
AGGATGTA	0.0795
ATCATGTA	0.0811
GCACGCCA	0.0859
CGTATGAG	0.0785
ACGGGACA	0.0774
CCGCATCC	0.0787
CATGCTAC	0.0953
CCACGTCG	0.086
ACCATATA	0.0814
AATCACGG	0.0727
ACCGTGCG	0.0828
AGCACATG	0.187
ATGATAAA	0.0793
AGCTGCCA	0.0736
GGCGTCGA	0.0725
TAACATGA	0.0906
CCACACGG	0.0835

Sequence	binding signal [normalized occupancy]
CATGCGGG	0.121
AGGCGTCG	0.0733
CGGCATCC	0.078
AGCGTTAC	0.0823
ATGGTAGG	0.0818
GAAAATCA	0.0778
ACACGAGC	0.0815
ATAATGCC	0.0813
CCCTTGCA	0.0735
CTCATGTC	0.0928
TAATTGTA	0.0773
ATGTGAAA	0.0872
CATATGTA	0.0972
ACATGCCC	0.099
CATGCGTA	0.122
CACCACGC	0.119
CAGTCAGG	0.0732
GAATGTGA	0.0817
AATTCACA	0.0775
ATGTATTC	0.0814
ACGCTGAC	0.0735
TCACGCAA	0.0764
TCGTTCCA	0.0775
ACATGCAA	0.0826
CCCTGGAA	0.0745

Sequence	binding signal [normalized occupancy]
AGTCACAC	0.0886
AAGTGATC	0.0794
ACAAGGCT	0.0781
ACTAGTTA	0.0749
CAGTTATA	0.0794
GCATGTAA	0.0836
CGCCTCTC	0.0756
AGATTATC	0.0807
GAGCGTGC	0.0887
CCTCCTCC	0.0782
ACGCTGTA	0.0841
ACACGATC	0.0822
ACCACGCG	0.187
CAATGCCG	0.0728
GCAGAATA	0.0753
TGATGGCA	0.08
GTGCCCTA	0.0772
CACGAGTG	0.0961
ACCACACT	0.0849
CCGTGATA	0.0782
GGTCCCGA	0.0733
AGGCATGA	0.091
CACACGCA	0.0865
CATGCTTC	0.106
ACTCCAGT	0.0743

Sequence	binding signal [normalized occupancy]
TCACATGA	0.109
ACGGCGTG	0.0958
ATATGCTG	0.0875
AACGTTTA	0.0757
TAGCGTGA	0.0905
ACTTTACC	0.0744
CAGTGATG	0.0746
AACATCAC	0.0837
GACACGCC	0.0849
ATGTACAA	0.0815
CTCGCACC	0.0733
ATAGCATA	0.0872
CATCAAGC	0.0726
TCACGAAA	0.0755
CTCGTTTC	0.0748
ACACGCCA	0.0895
CGCATGTC	0.105
CGGCATAC	0.0757
GGGTGCTA	0.0789
CGACTAAA	0.0736
ACGCCGCG	0.0773
CTCAGTAC	0.0743
